Measurements from PubChem BioAssay (NCATS).
Inconclusive results are not listed. The source made the active and inactive calls. The call rests on the fitted dose curve; in most records, active means well fitted curve in the direction sought with a large enough effect; inconclusive means small, poorly fitted or top-dose-only effect, or another doubt; inactive means no such curve, though single readings can be large; an effect the other way counts as inactive or inconclusive.

What was measured:
Furin (Homo sapiens) = Furin (Homo sapiens) (UniProt P09958); test: Furin counterscreen qHTS for Zika virus inhibitors (AID 1347149); further: nearly all actives have a fitted effect of over 70% in size; further: potency means the concentration at half of the fitted maximal effect
Furin (Homo sapiens), sequence (P09958 whole entry, looked up): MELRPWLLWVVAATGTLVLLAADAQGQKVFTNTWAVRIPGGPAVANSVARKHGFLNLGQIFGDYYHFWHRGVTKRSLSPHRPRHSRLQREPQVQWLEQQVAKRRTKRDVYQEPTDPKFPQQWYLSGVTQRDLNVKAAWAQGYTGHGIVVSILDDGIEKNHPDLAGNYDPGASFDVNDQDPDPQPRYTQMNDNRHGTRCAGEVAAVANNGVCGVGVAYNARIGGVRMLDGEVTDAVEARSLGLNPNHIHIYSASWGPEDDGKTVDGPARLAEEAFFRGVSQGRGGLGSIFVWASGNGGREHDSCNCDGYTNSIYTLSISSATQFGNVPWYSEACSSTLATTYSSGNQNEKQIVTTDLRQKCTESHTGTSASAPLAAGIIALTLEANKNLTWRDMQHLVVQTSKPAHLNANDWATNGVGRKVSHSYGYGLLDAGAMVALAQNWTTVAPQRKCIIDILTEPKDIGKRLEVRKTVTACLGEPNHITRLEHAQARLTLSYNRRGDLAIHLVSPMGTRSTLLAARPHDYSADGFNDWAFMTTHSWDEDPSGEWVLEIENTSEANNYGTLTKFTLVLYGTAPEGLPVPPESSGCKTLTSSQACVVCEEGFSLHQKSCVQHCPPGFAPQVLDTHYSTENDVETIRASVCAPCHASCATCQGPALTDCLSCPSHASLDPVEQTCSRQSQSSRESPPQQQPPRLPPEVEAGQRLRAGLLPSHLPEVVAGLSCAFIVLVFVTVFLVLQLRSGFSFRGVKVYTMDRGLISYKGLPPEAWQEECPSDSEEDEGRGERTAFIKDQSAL
Procedure, shortened: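 Counterscreen measures cleavage of 2 microM BOC-RVRR-AMC, below its ~15 microM Km, by 5 nM full-length human furin at pH 7.0 after a 15-min compound preincubation. Inhibition derives from the 15-min fluorescence increase at 37C.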

[1] = qHTS of pediatric cancer cell lines to identify multiple opportunities for drug repurposing: Primary screen for DAOY cells (AID 1347090); further: series mostly up to about 46 µM; nearly all actives have a fitted effect of over 55% in size
Procedure, shortened: (§1)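 Viability measured as metabolically active cells via CellTiter-Glo luminescence following 48 hours of compound exposure, 11-point dilutions in confirmatory testing. 500-1,000 cells/well plated 5 hours before dosing; controls were DMSO and 2.3 µM bortezomib.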

[2] = qHTS of pediatric cancer cell lines to identify multiple opportunities for drug repurposing: Primary screen for SJ-GBM2 cells (AID 1347091)
Procedure, shortened: as §1

[3] = qHTS of pediatric cancer cell lines to identify multiple opportunities for drug repurposing: Primary screen for A673 cells (AID 1347092); further: nearly all actives have a fitted effect of over 45% in size; further: potency means the concentration at half of the fitted maximal effect
Procedure, shortened: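 Luminescence from CellTiter-Glo, taken after 15 min at room temperature, served as the proxy for metabolically active cells following 48 h treatment. Both potency and efficacy were taken from curves fitted to the titration data.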

[4] = qHTS of pediatric cancer cell lines to identify multiple opportunities for drug repurposing: Primary screen for BT-37 cells (AID 1347094); further: series mostly up to about 57 µM
Procedure, shortened: (§2)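 Quantitative HTS format: each compound titrated (MIPE 11 points from 0.78 nM, NPC 8 points from 0.59 nM) onto cells plated 5 hours earlier. After 48 h at 37 degrees C, CellTiter-Glo luminescence was recorded.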

[5] = qHTS of pediatric cancer cell lines to identify multiple opportunities for drug repurposing: Primary screen for U-2 OS cells (AID 1347096); further: nearly all actives have a fitted effect of over 50% in size
Procedure, shortened: (§3)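 Viability after 48 h compound treatment at 37C, 500-1,000 cells/well, read as ATP luminescence with CellTiter-Glo. Primary screens used 11-point (MIPE, 0.78 nM-46 µM) or 8-point (NPC, 0.59 nM-46 µM) final concentrations; follow-up screens used 11-point dilutions.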

[6] = qHTS of pediatric cancer cell lines to identify multiple opportunities for drug repurposing: Primary screen for Saos-2 cells (AID 1347097); further: nearly all actives have a fitted effect of over 40% in size; further: potency means the concentration at half of the fitted maximal effect
Procedure, shortened: as §2

[7] = qHTS of pediatric cancer cell lines to identify multiple opportunities for drug repurposing: Primary screen for SK-N-SH cells (AID 1347098); further: nearly all actives have a fitted effect of over 65% in size; further: potency means the concentration at half of the fitted maximal effect
Procedure, shortened: (§4)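 Cells (500-1,000/well) rested 5 h, then received compounds for 48 h; metabolically active cells were measured by CellTiter-Glo luminescence. Final concentrations spanned up to 46 µM (MIPE, 11-point) or 0.59 nM-46 µM (NPC, 8-point) in primary screens, 11-point in follow-ups.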

[8] = qHTS of pediatric cancer cell lines to identify multiple opportunities for drug repurposing: Primary screen for NB1643 cells (AID 1347099); further: nearly all actives have a fitted effect of over 50% in size; further: potency means the concentration at half of the fitted maximal effect
Procedure, shortened: as §2

[9] = qHTS of pediatric cancer cell lines to identify multiple opportunities for drug repurposing: Primary screen for LAN-5 cells (AID 1347100); further: potency means the concentration at half of the fitted maximal effect
Procedure, shortened: as §3

[10] = qHTS of pediatric cancer cell lines to identify multiple opportunities for drug repurposing: Primary screen for BT-12 cells (AID 1347101); further: nearly all actives have a fitted effect of over 25% in size
Procedure, shortened: as §4

[11] = qHTS of pediatric cancer cell lines to identify multiple opportunities for drug repurposing: Primary screen for Rh18 cells (AID 1347102); further: nearly all actives have a fitted effect of over 65% in size
Procedure, shortened: as §3

[12] = qHTS of pediatric cancer cell lines to identify multiple opportunities for drug repurposing: Primary screen for OHS-50 cells (AID 1347103); further: nearly all actives have a fitted effect of over 40% in size
Procedure, shortened: as §4

[13] = qHTS of pediatric cancer cell lines to identify multiple opportunities for drug repurposing: Primary screen for RD cells (AID 1347104); further: nearly all actives have a fitted effect of over 55% in size
Procedure, shortened: as §2

[14] = qHTS of pediatric cancer cell lines to identify multiple opportunities for drug repurposing: Primary screen for MG 63 (6-TG R) cells (AID 1347105); further: nearly all actives have a fitted effect of over 50% in size
Procedure, shortened: as §2

[15] = qHTS of pediatric cancer cell lines to identify multiple opportunities for drug repurposing: Primary screen for control Hh wild type fibroblast cells (AID 1347106);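 further: series mostly up to about 46 µM; a drop in luminescence marks cytotoxicity and a rise apparent proliferation; nearly all actives have a fitted effect of over 55% in size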
Procedure, shortened: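 Cells (500-1,000/well) in growth media were settled 5 h at 37 degrees C, then given compounds for 48 h. Viability was read as CellTiter-Glo luminescence. Primary runs used MIPE at 11 points (0.78 nM-46 µM) and NPC at 8 points (0.59 nM-46 µM); follow-ups used 11 points.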

[16] = qHTS of pediatric cancer cell lines to identify multiple opportunities for drug repurposing: Primary screen for Rh30 cells (AID 1347107); further: series mostly up to about 46 µM; nearly all actives have a fitted effect of over 75% in size
Procedure, shortened: as §3

[17] = qHTS of pediatric cancer cell lines to identify multiple opportunities for drug repurposing: Primary screen for Rh41 cells (AID 1347108);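 further: series mostly up to about 46 µM; luminescence drop marks cytotoxic hits; nearly all actives have a fitted effect of over 70% in size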
Procedure, shortened: as §2

[18] = qHTS of pediatric cancer cell lines to identify multiple opportunities for drug repurposing: Primary screen for SK-N-MC cells (AID 1347093); further: series mostly up to about 46 µM
Procedure, shortened: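 Metabolically active cells were quantified by ATP-dependent luminescence (CellTiter-Glo, 15 min at room temperature) following 48 h treatment. Cells had been plated at 500-1,000 per well and settled for 5 h beforehand.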

[19] = qHTS of pediatric cancer cell lines to identify multiple opportunities for drug repurposing: Primary screen for NB-EBc1 cells (AID 1347095)
Procedure, shortened: as §2

Measured: Potency

CC1=C(C(=O)OCc2ccccc2)C(c2ccc(-c3ccccc3)cc2)NC(=O)N1CCCCCC(=O)O (stereo unspecified)
active: Furin (Homo sapiens) 39.3 µM

O=C(O)c1c(O)c(-c2ccccc2)nc2ccccc12
not listed: Furin (Homo sapiens) | [18] | [19]
inactive: all other assays above

O=C(O)Cc1ccc2oc(-c3ccc(NC(=O)/C=C/c4ccc(Br)cc4)c(F)c3)nc2c1
active: Furin (Homo sapiens) 55.5 µM

Nc1ncnc2c([C@@H]3N[C@H](CO)[C@@H](O)[C@H]3O)c[nH]c12
inactive: Furin (Homo sapiens)

Nc1ccccc1N
active: [3] 15.4 µM | [6] 30.6 µM | [8] 30.6 µM | [9] 17.2 µM
inactive: [2] | [14] | [15]

COc1ccc(C(=O)n2c(C)c(Cc3cccc(O[C@@H](C)C(=O)O)c3)c3cc(OC(F)(F)F)ccc32)cc1
active: Furin (Homo sapiens) 49.4 µM

CC1(C)CCC(C)(C)c2cc(C3(c4ccc(C(=O)O)cc4)OCCO3)ccc21
inactive: Furin (Homo sapiens)

O=C(N/N=C/c1ccc(O)c(O)c1)c1cc2ccccc2cc1O
inactive: Furin (Homo sapiens)

CCC(C(=O)O)c1ccc(N2Cc3ccccc3C2=O)cc1 (stereo unspecified)
not listed: Furin (Homo sapiens)
inactive: all other assays above

N#CC(c1ccnc(OCc2ccc(CN3CCOCC3)cc2)n1)c1nc2ccccc2s1 (stereo unspecified)
inactive: Furin (Homo sapiens)

O=C(O)c1ccccc1NCCc1ccccc1
not listed: Furin (Homo sapiens) | [18]
inactive: all other assays above

CCOCCOC(=O)/C=C/c1ccc(OC)cc1
not listed: Furin (Homo sapiens)
inactive: all other assays above

O=C(O)/C=C/c1ccc(-c2ccc(O)c(C34CC5CC(CC(C5)C3)C4)c2)cc1
active: Furin (Homo sapiens) 44.1 µM

CCc1c(-c2ccccc2)c(-c2ccccc2)nn1-c1ccccc1-c1cccc(OCC(=O)O)c1
active: Furin (Homo sapiens) 30.4 µM

O=C(Nc1ccc(S(=O)(=O)Nc2nccs2)cc1)C(c1ccccc1)c1ccccc1
inactive: Furin (Homo sapiens)

Cc1ccc(N)cc1O
inactive: [2] | [14] | [15]
active: [3] 30.6 µM | [7] 31.4 µM

CC(C)c1cccc2c(-c3ccccc3)cc(-c3ccc(-c4ccc(C(=O)O)cc4)[nH]3)nc12
active: Furin (Homo sapiens) 39.3 µM
